A short description of experiment [1]: A549 cell viability effects, profiling panel, calcein-AM fluorescence, 48 h, basal (AID 1162). Particulars: higher = more signal.
A short description of experiment [2]: adipocyte viability effects, profiling panel, cell-based, 3T3-L1 adipocytes, calcein-AM fluorescence, 48 h, basal (AID 1163). Particulars: 3T3-L1 adipocytes viability, higher = more signal.
Experiment [3] in a line: HepG2 cell viability effects, profiling panel, calcein-AM fluorescence, 48 h, basal (AID 1164). Particulars: higher = more signal.
Experiment [4] is described as follows: MM1S cell viability effects, profiling panel, calcein-AM fluorescence, 48 h, basal (AID 1165).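 Also: viability of MM1S multiple myeloma cells under basal unstimulated conditions.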 The settings on record: higher = more signal.
A short description of experiment [5]: basal RPMI8226 viability, no added stimulus, profiling panel, cell-based, calcein-AM fluorescence, 48 h, PK04 Diversity Set (AID 1166).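 Also: cells grown under basal conditions without added stimulus.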 The settings on record: RPMI8226 myeloma viability, higher = more signal.
The nature of experiment [6]: basal HepG2 mitochondrial membrane potential changes, profiling panel, cell-based, JC-1 fluorescence, 24 h, 100 nL compound (AID 1167). Particulars: higher = more signal.
A short description of experiment [7]: basal 3T3-L1 adipocyte mitochondrial potential changes, profiling panel, cell-based, JC-1 fluorescence, 3T3-L1 adipocytes, 24 h, 100 nL compound (AID 1168). The settings on record: JC-1 mitochondrial fluorescence, higher = more signal, called active from +8 up or from −8 down.
Experiment [8] is described as follows: basal RPMI8226 mitochondrial membrane potential changes, profiling panel, cell-based, JC-1 fluorescence, 24 h, 100 nL compound (AID 1169). Particulars: RPMI8226 myeloma, JC-1 mitochondrial potential fluorescence, higher = more signal.
Experiment [9] is described as follows: basal MM1S mitochondrial membrane potential changes, profiling panel, cell-based, JC-1 fluorescence, 24 h, 100 nL compound (AID 1170). Particulars: higher = more signal.
A short description of experiment [10]: A549 lung cancer cell viability effects, profiling panel, resazurin fluorescence, 24 h, PK04 Diversity Set (AID 1171). The settings on record: higher = more signal, called active from +8 up or from −8 down.

Molecules are shown by their SMILES. The source made the active and inactive calls.
Also: test concentration not given here.

`O=C1NC(=O)C2C1C=CC(C(O)C1CC=CCC1)N2Nc1ccccn1` (stereo not given): the z-score in [1] was -0.905; in [2], -0.635; in [3], 1.06; in experiment [4] it was 0.0581; in experiment [5], -0.362; in experiment [6], -0.265. Besides, the z-score in experiment [7] is -0.147 (inactive); in experiment [8], -0.074; in experiment [9], -0.642; in experiment [10], -1.44 (inactive).
In the case of `COCCOC(=O)N1C(=O)[C@@]2(c3cc(C#Cc4ccc(OC)cc4)ccc31)[C@H](c1ccc(O)cc1)N1[C@H](c3ccccc3)[C@H](c3ccccc3)OC(=O)[C@H]1[C@@H]2C(=O)Nc1nc2ccccc2s1`, the z-score in [1] is -0.738; in experiment [2], 0.967; in experiment [3] it was 0.0165; in [4], -1.55; in experiment [5], -1.6; in [6], -2.51. In addition, the z-score is -0.0239 (inactive) in [7], -0.71 in [8], -1.34 in experiment [9] and -0.838 (inactive) in [10].
Take `CN(C)CCCC[C@@H]1NC(=O)[C@H]2C[C@@H](C(=O)NCCCCCN)[C@@H](c3cccc(OCCO)c3)N2C1=O`: the z-score is 0.227 in [1]; 0.167 in [2]; -0.42 in experiment [3]; -1.44 in [4]; 0.537 in experiment [5]; 1.28 in experiment [6]. Also, the z-score in [7] is 1.18 (inactive); in [8], 0.51; in experiment [9] it was 1.26; in experiment [10], 0.123 (inactive).
As for `C=C(CCCC)/C(=C/C[C@H](OC(C)=O)c1ccc(OCCO)cc1)c1cnc2ccccc2c1`, the z-score in [1] was -0.138; in [2], 0.0248; in experiment [3], -0.257; in experiment [4], -2.17; in experiment [5], -0.861; in experiment [6] it was 1.91. Moreover, the z-score was -1.26 (inactive) in [7], -0.108 in experiment [8], -0.552 in experiment [9] and 1.24 (inactive) in experiment [10].
`C=C(/C(=C/C[C@H](OC(=O)c1ccncc1)c1ccc(OCCO)cc1)c1cc(C(=O)OC)ccc1OC)C(C)C`: the z-score is 0.0699 in [1]; 1.62 in experiment [2]; -0.274 in [3]; -0.158 in experiment [4]; -1.9 in [5]; 0.751 in experiment [6]. Moreover, the z-score was 0.111 (inactive) in [7], -0.143 in [8], 0.503 in experiment [9] and 0.827 (inactive) in experiment [10].
As for `CC(C)=CCCC(C)=CC(O)C1C=CC2C(=O)N(c3ccccc3)C(=O)C2N1Nc1ccc(C(C)C)cc1` (stereo not given), the z-score is -1.27 in experiment [1]; -0.276 in [2]; -0.964 in [3]; 0.105 in experiment [4]; -0.589 in [5]; -1.09 in [6]. Further, the z-score was -0.696 (inactive) in [7], 0.465 in experiment [8], 1.06 in [9] and 0.38 (inactive) in experiment [10].
For the molecule `COCCOC(=O)N1C(=O)[C@@]2(c3cc(C#CCCO)ccc31)[C@H](c1ccc(OCCO)cc1)N1[C@H](c3ccccc3)[C@H](c3ccccc3)OC(=O)[C@H]1[C@@H]2C(N)=O`, the z-score in experiment [1] is 0.617; in experiment [2], 0.435; in experiment [3], 1.35; in [4], -0.109; in experiment [5], -0.804; in experiment [6] it was -0.72. The z-score in experiment [7] is -0.456 (inactive); in experiment [8], -0.899; in experiment [9], -0.0462; in experiment [10], 0.215 (inactive).
With `COCCCNC(=O)[C@@H]1c2ccccc2C(=O)N(Cc2ccccc2OC)[C@H]1c1ccc(CO)cc1`, the z-score was -0.0798 in experiment [1]; 1.02 in experiment [2]; -0.429 in experiment [3]; 0.528 in experiment [4]; -0.447 in experiment [5]; 1.59 in [6]. Also, the z-score was -0.588 (inactive) in experiment [7], -0.171 in experiment [8], -0.391 in experiment [9] and 1.71 (inactive) in [10].
For `C=C(C(=O)CC[C@H](OC(C)=O)c1ccccc1OCCO)C(C)C`, the z-score in experiment [1] was -2.33; in experiment [2], -0.375; in [3], -3.04; in [4], -0.899; in [5] it was -1.94; in experiment [6], -0.892. Further, the z-score in experiment [7] is 1.99 (inactive); in experiment [8] it was -0.621; in experiment [9] it was -1.19; in [10] it was -2.7 (inactive).
For `COCCCNC(=O)[C@@H]1c2ccccc2C(=O)N(Cc2ccccc2)[C@H]1c1ccc(CO)cc1`, the z-score is 0.273 in experiment [1]; 0.803 in [2]; 0.601 in experiment [3]; 0.239 in [4]; 0.437 in experiment [5]; 1.1 in experiment [6]. In addition, the z-score in [7] was -0.0918 (inactive); in experiment [8] it was 0.163; in [9], 0.282; in [10], 0.45 (inactive).
`COC(=O)c1c2oc(c1C(=O)OC)C(=O)NC1(CCCCC1)c1cn(nn1)C[C@H](Cc1ccccc1)NC(=O)N[C@H](CO)CC2`: the z-score was 0.947 in experiment [1]; -0.0442 in experiment [2]; 0.22 in [3]; 0.813 in experiment [4]; 1.17 in [5]; 0.537 in experiment [6]. In addition, the z-score is 0.691 (inactive) in [7], 0.564 in experiment [8], -0.887 in experiment [9] and 1.09 (inactive) in [10].
`C[N+](C)(C)CCCC[C@@H]1NC(=O)[C@@H]2C[C@H](C(=O)NCCCCCN)[C@H](c3ccc(O)cc3)N2C1=O`: the z-score was 1.01 in experiment [1]; 0.641 in experiment [2]; 0.383 in experiment [3]; 0.312 in [4]; 0.828 in experiment [5]; 1.79 in experiment [6]. The z-score in [7] was -0.13 (inactive); in [8] it was 0.243; in experiment [9], 0.41; in experiment [10], -0.0115 (inactive).
Consider `C=C(CCCC)C(=O)CC[C@H](OC(=O)c1cccnc1)c1ccc(OCCO)cc1`, for which the z-score was -0.15 in experiment [1]; 0.355 in experiment [2]; -0.478 in [3]; -3.34 in experiment [4]; -3.28 in experiment [5]; 0.697 in experiment [6]. Besides, the z-score in experiment [7] is -0.597 (inactive); in [8] it was -0.658; in experiment [9], -1.44; in experiment [10] it was -0.475 (inactive).
With `O=C1[C@H]2C=C(I)[C@H](C[C@@H]2OCCCCO)[C@@]12CO2`, the z-score is -0.292 in experiment [1]; -0.393 in experiment [2]; -0.66 in experiment [3]; -0.739 in [4]; -0.954 in experiment [5]; -1.71 in [6]. The z-score is -0.431 (inactive) in experiment [7], -1.13 in experiment [8], -0.509 in experiment [9] and 0.109 (inactive) in experiment [10].
Turning to `[N-]=[N+]=Nc1ccccc1C[C@]1(C(=O)NCC(O)CO)N=C(c2ccc(OCCCO)cc2)O[C@H]1c1ccccc1` (stereo not given in full), the z-score is -0.432 in experiment [1]; -0.281 in [2]; -0.259 in experiment [3]; -1.04 in experiment [4]; -0.984 in experiment [5]; -0.571 in experiment [6]. The z-score in experiment [7] is -0.332 (inactive); in experiment [8], -0.514; in [9], -0.283; in experiment [10] it was 0.381 (inactive).

(Values after PubChem BioAssay.)
